# Measured values reported in PubChem BioAssay (NCATS).
# Results filed as inconclusive are left out. A call without a number means that no potency is given here. Calls of active or inactive are those of the source. Calls come from the whole dose curve; as a rule, active = well fitted cell-killing curve with a large enough effect; inconclusive = small, poorly fitted or top-dose-only effect; inactive = no such curve, though single readings can be large or run the other way.
# Assay: qHTS of pediatric cancer cell lines to identify multiple opportunities for drug repurposing: Primary screen for Rh30 cells (AID 1347107); note: nearly all actives have a fitted effect of over 75% in size
# Details: Rh30 rhabdomyosarcoma viability, CellTiter-Glo luminescence, 48 h; series mostly up to 46 µM
# Method in brief: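 Cells (500-1,000/well) rested 5 h, then received compounds for 48 h; metabolically active cells were measured by CellTiter-Glo luminescence. Final concentrations spanned up to 46 µM (MIPE, 11-point) or 0.59 nM-46 µM (NPC, 8-point) in primary screens, 11-point in follow-ups.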
row,SMILES,Potency
1,CC(C)(C)[C@]1(O)C[C@@H]2OC(=O)C[C@@]23C(=O)O[C@@H]2OC(=O)[C@H](O)C213 (stereo not given in full),inactive
2,CC(=O)Nc1ccc(OC[C@](C)(O)C(=O)Nc2ccc([N+](=O)[O-])c(C(F)(F)F)c2)cc1,inactive
3,Cc1cc(O)ccc1Cl,inactive
4,OCCCBr,inactive
5,C=CC(=O)NCNC(=O)C=C,inactive
6,CN[C@@H](C)[C@H](O)c1ccccc1,inactive
7,CSCC[C@@H](NC(=O)[C@@H](Cc1ccccc1)NC(=O)CNC(=O)CNC(=O)[C@@H](N)Cc1ccc(O)cc1)C(=O)O,inactive
8,O=C1CCC[C@@H]2[C@H]3CCCN4CCC[C@@H](CN12)[C@@H]34,inactive
9,CN(C)[C@@H]1C(=O)C(C(N)=O)=C(O)[C@@]2(O)C(=O)C3=C(O)c4c(O)cccc4[C@@](C)(O)[C@H]3[C@H](O)[C@@H]12,inactive
10,O=C(O)C(Cl)Cl,inactive
11,Oc1ccc2c3c1O[C@H]1[C@@H](O)C=C[C@H]4[C@@H](C2)NCC[C@@]341,inactive
12,CCN1C[C@]2(OC(=O)c3ccccc3NC(C)=O)CC[C@H](OC)[C@@]34[C@H]5CC6[C@@H](OC)C[C@](O)(C(C[C@@H]23)[C@@H]14)[C@@]5(O)[C@@H]6OC,inactive
13,C#CC1(O)CCC2C3CCC4=CC(=O)CCC4(C)C3CCC21C (stereo not given),inactive
14,CC[N+]1(CCOC(=O)C(O)(c2ccccc2)c2ccccc2)CCCCC1,inactive
15,C[C@@H]1[C@H](O)[C@@H](C)C=CC=CCCC=CC=CC=CC=C[C@H](O[C@H]2O[C@@H](C)[C@H](O)[C@@H](N)[C@@H]2O)CC2O[C@](O)(C[C@@H](O)[C@H](O)CC[C@@H](O)C[C@@H](O)C[C@@H](O)CC(=O)O[C@H]1C)C[C@H](O)[C@H]2C(=O)O,inactive
